# Assay results reported in PubChem BioAssay (EPA / NIEHS).
# Inconclusive results are not listed. Active and inactive are the calls of the source. Rule for the calls: active = hit-call score of the fitted dose curve at least 0.9, where 1 is the maximum; inconclusive = response in the unintended direction; inactive = score below 0.9.
# Molecular target: Oxysterols receptor LXR-alpha (Homo sapiens) (UniProt Q13133)
# Assay: ATG_LXRa_TRANS: Attagene TRANS-FACTORIAL HepG2 Assay for human Liver X Receptor alpha (LXRa) (AID 2282980)
# Conditions: HepG2 Attagene TRANS reporter, LXRa transactivation
# Experimental: ATG_TRANS is a cell-based, multiplexed-readout assay that uses HepG2, a human liver cell line, with measurements taken at 24 hours after chemical dosing in a 24-well plate.ATG_LXRa_TRANS is one of 30 assay component(s) measured or calculated from the ATG_TRANS assay. It is designed to make measurements of mRNA induction, a form of inducible reporter, as detected with fluorescence intensity signals by Reverse transcription polymerase chain reaction (RT-PCR) and Capillary electrophoresis technology.Data from the assay component ATG_LXRa_TRANS was analyzed into 1 assay endpoint. This assay endpoint, ATG_LXRa_TRANS, was analyzed in the positive analysis fitting direction relative to DMSO as the negative control and baseline of activity. Using a type of inducible reporter, measures of mRNA for gain-of-signal activity can be used to understand the reporter gene at the transcription factor-level as they relate to the gene NR1H3. Furthermore, this assay endpoint can be referred to as a primary readout, because this assay has produced multiple assay endpoints where this one serves a reporter gene function. To generalize the intended target to other relatable targets, this assay endpoint is annotated to the nuclear receptor intended target family, where the subfamily is non-steroidal.
# Human liver HepG2 cells are transiently transfected with multiple reporter transcription units (MRTUs) in 6-well plates using FuGene 6 reagent (Roche; 3 ml FuGene/1 mg DNA). The MRTU constructs are regulated by a cis-regulating element (promoter). […] A major difference between the CIS and TRANS system is that in CIS activities of endogenous TFs are measured, whereas the TRANS assay evaluates changes in activities of exogenous, chimeric NR-Gal4 proteins. […] At the end of 24 hour incubation, total RNA was isolated using TriZol reagent (Invitrogen). The isolated RNA is then reverse-transcribed using oligo(dT) primer and Mo-MLV reverse transcriptase (Invitrogen) with DNAse I (Ambion) treatment for 30 min. The one-tenth of the produced cDNA was amplified by PCR using Taq DNA polymerase (Invitrogen) and two reporter sequence-specific primers. The PCR products were fluorescently labeled by primer extension with 6-arboxyfluorescein (6-FAM) 5'-labeled reporter sequence-specific primer (2 min at 95 C, 20 s at 68 C and 10 min at 72 C) and these products were digested with 5U of HpaI (New England Biolabs) for 2h at 37 C. The fragments were purified using Qiaquick PCR columns (Qiagen), analyzed on an ABI 3130xL genetic analyzer (Applied Biosystems) with peak positions identified by using a set of X-rhodamine (ROX)-labeled MapMarker1000 molecular weight standards (BioVentures). The raw capillary electrophoresis data was processed using Attagraph software (Attagene).
# Chain of Oxysterols receptor LXR-alpha (Homo sapiens) (Q13133 whole entry, looked up): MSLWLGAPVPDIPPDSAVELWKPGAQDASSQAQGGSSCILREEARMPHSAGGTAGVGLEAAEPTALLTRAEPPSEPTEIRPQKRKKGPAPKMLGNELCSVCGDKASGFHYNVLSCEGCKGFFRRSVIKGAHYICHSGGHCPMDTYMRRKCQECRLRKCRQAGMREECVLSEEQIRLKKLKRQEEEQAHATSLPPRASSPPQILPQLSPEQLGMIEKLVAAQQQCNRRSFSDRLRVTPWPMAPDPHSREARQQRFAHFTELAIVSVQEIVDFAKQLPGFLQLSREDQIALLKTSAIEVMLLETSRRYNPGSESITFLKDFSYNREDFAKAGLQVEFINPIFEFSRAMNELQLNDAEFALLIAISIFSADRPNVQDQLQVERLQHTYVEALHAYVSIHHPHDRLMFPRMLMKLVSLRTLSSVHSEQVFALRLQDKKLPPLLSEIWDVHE
SMILES,outcome,AC50
C/C=C(\C)C(=O)OCc1ccccc1,inactive,
CCC(=O)OCc1ccccc1,inactive,
CC(=O)C=CC1=C(C)CCCC1(C)C,inactive,
COC(=O)Cc1cccc2ccccc12,inactive,
CC(=O)OCc1ccc2c(c1)OCO2,inactive,
CCN(CC)c1ccc(C(=C2C=CC(=[N+](CC)CC)C=C2)c2ccc(S(=O)(=O)O)cc2S(=O)(=O)[O-])cc1,inactive,
C=C(C)C1CCC(C)CC1O (stereo not given),inactive,
CCCCCCOC(=O)CC,inactive,
CC(C)(C)c1n[nH]c(=S)n(N)c1=O,inactive,
O=C(O)c1snc(Cl)c1Cl,inactive,
CC(C)=CCCC(C)=CCCC(C)=CCO,inactive,
COC(=O)c1ccc(C)cc1,inactive,
N#Cc1nc(Cl)c(Cl)c(Cl)c1Cl,inactive,
CCCCCC(=O)OCCc1ccccc1,inactive,
CC(C)(N)CO,inactive,
CCCc1c(OCCCOc2ccc(OCC(=O)O)cc2)ccc(C(C)=O)c1O,inactive,
COc1cc(C)cc(O)c1,inactive,
COC(C)CCO (stereo not given),,27.7 µM (active)
CC(C)=CCCC(C)CC=O (stereo not given),inactive,
CC1=CCC2C(C1)C2(C)C (stereo not given),inactive,

SMILES,outcome,AC50
c1ccc2c(c1)c1cccc3ccc4cccc2c4c31,inactive,
O=[N+]([O-])c1ccc(Nc2ccc(Nc3ccccc3)c(S(=O)(=O)O)c2)c([N+](=O)[O-])c1,inactive,
O=S(=O)(O)c1cccc2c(S(=O)(=O)O)cccc12,inactive,
CC(C)OP(=O)(CP(=O)(OC(C)C)OC(C)C)OC(C)C,inactive,
C[C@]12CC[C@H]3[C@@H](CCC4=CC(=O)CC[C@@]43C)[C@@H]1CC[C@@H]2C(=O)CO,inactive,
CC1CC(OC(=O)c2ccccc2O)CC(C)(C)C1 (stereo not given),,31.1 µM (active)
CC[Si](OC(C)=O)(OC(C)=O)OC(C)=O,inactive,
O=C1NC(=O)c2ccccc21,inactive,
CC(C)=CCC/C(C)=C/COC=O,inactive,
NCCOCCO,inactive,
C=CC[N+](C)(C)CC=C,inactive,
Nc1cc(N)cc(C(=O)O)c1,inactive,
CCOC(=S)SSC(=S)OCC,inactive,
CCCCCCCCCCCCCCCCCC(=O)OCC(CC)CCCC (stereo not given),inactive,
O=C(O)CCCCCCCCCCC(=O)O,inactive,
CC1=CC(=O)NS(=O)(=O)O1,inactive,
CC(=O)[O][Al][O]C(C)=O,inactive,
CC(C)c1cccc(O)c1,inactive,
[Ca+2],inactive,
CCCCC/C=C/C=C/C=O,inactive,
